Measurements: PubChem BioAssay (EPA / NIEHS)
Results filed as inconclusive are left out. The source made the active and inactive calls. Rule for the calls: active = hit-call score of the fitted dose curve at least 0.9, where 1 is the maximum; inconclusive = response in the unintended direction; inactive = score below 0.9.

These compounds were tested against Cellular tumor antigen p53 (Homo sapiens) (UniProt P04637) (assay: TOX21_p53_BLA_p4_ratio: Tox21 HCT-116 p53 Agonism Beta-lactamase Assay, Ratio, Phase 4 (AID 2283601)).
How it was run: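 Signal is the blue/green (460nm/530nm) ratio of cleaved versus uncleaved CCF4-AM substrate, read after 2 h substrate loading. Cells were HCT116 carrying the p53-responsive beta-lactamase reporter, dosed 16 h at 37C, 5% CO2; CellTiter-Glo measured in parallel.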

Cellular tumor antigen p53 (Homo sapiens), sequence (P04637 whole entry, looked up): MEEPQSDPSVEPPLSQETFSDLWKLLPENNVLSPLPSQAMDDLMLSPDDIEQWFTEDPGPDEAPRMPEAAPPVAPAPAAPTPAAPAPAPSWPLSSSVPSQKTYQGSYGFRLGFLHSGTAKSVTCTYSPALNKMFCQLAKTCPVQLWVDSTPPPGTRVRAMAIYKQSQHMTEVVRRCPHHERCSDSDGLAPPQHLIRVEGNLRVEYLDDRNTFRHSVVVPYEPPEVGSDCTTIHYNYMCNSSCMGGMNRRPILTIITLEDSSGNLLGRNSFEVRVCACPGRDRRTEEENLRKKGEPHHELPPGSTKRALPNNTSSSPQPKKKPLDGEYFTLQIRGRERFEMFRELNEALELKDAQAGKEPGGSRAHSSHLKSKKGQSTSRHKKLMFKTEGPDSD

| Compound | outcome |
| --- | --- |
| Cc1ccc(C(C)(C)c2ccc(C)cc2)cc1 | inactive |
| CCCCNC(=O)NCCCC | inactive |
| N[C@@H](CSCCCO)C(=O)O | inactive |
| CCNS(=O)(=O)c1ccc(C)cc1 | inactive |
| CN(C)C(=O)Oc1ccc[n+](C)c1 | inactive |
| CCCCOc1ccc(OCCCN2CCOCC2)cc1 | inactive |
| N[C@H]1CN(c2c(F)cc3c(=O)c(C(=O)O)cn(C4C[C@H]4F)c3c2Cl)CC12CC2 (stereo partly drawn) | inactive |
| O=C(O)c1ccc(NC(=O)[C@H](Cc2ccc(O)cc2)NC(=O)c2ccccc2)cc1 | inactive |
| CN[C@@H]1[C@@H](O)[C@@H](O[C@@H]2[C@@H](O)[C@H](O[C@H]3O[C@H](CN)[C@@H](O)[C@H](O)[C@H]3O)[C@@H](N)C[C@H]2NC(=O)C(O)CN)OC[C@]1(C)O (stereo partly drawn) | inactive |
| CC1=C(/C=C/C(C)=C/C=C/C(C)=C/C=C/C=C(C)/C=C/C=C(C)/C=C/C2=C(C)C(=O)CCC2(C)C)C(C)(C)CCC1=O | inactive |
| O[C@@H]1CO[C@H]2[C@@H]1OC[C@@H]2O | inactive |
| Cc1ccc(N)nc1 | inactive |
| C[C@H]1O[C@H](O[C@H]2[C@H](O)[C@@H](O)[C@@H](O[C@H]3[C@H](O)[C@@H](O)[C@H](O)O[C@@H]3CO)O[C@@H]2CO)[C@H](O)[C@@H](O)[C@@H]1N[C@H]1C=C(CO)[C@@H](O)[C@H](O)[C@H]1O | inactive |
| O=C(/C=C/c1ccc(O)c(O)c1)O[C@@H](C(=O)O)[C@@H](OC(=O)/C=C/c1ccc(O)c(O)c1)C(=O)O | inactive |
| COc1cc2c(cc1OC)C(C(C(=O)N(CCc1ccc(OC)c(OC)c1OC)CCc1ccc(OC)c(OC)c1OC)c1ccccc1)=NCC2 (stereo not drawn) | inactive |
| Oc1ccc(CCNCCCCCCNCCc2ccccc2)cc1O | inactive |
| O=C(O)c1cc(C(=O)O)cc(C(=O)O)c1 | inactive |
| CC1CCCCN1CCCOC(=O)c1ccccc1 (stereo not drawn) | inactive |
| O=S(=O)(O)c1cccc(S(=O)(=O)O)c1 | inactive |
| CCCCCCCCCCCCCCCC(=O)O[C@@H]1CC(C)=C(/C=C/C(C)=C/C=C/C(C)=C/C=C/C=C(C)/C=C/C=C(C)/C=C/C2=C(C)C[C@@H](OC(=O)CCCCCCCCCCCCCCC)CC2(C)C)C(C)(C)C1 | inactive |
| CC1(C)OC[C@@H](COC(=O)CCc2ccc(OC[C@@H](O)CNCCNC(=O)N3CCOCC3)cc2)O1 | inactive |
| CC(=O)CC(=O)Nc1ccc(S(=O)(=O)O)cc1 | inactive |
| CO[C@H]1O[C@@H]2O[C@@]3(C)CC[C@H]4[C@H](C)CC[C@@H]([C@H]1C)[C@@]24OO3 | inactive |
